In PubChem BioAssay:

The compounds below were run against Tumor necrosis factor receptor superfamily member 10B (Homo sapiens) (UniProt O14763) (assay: viability loss of caspase-8 NB7 cells with TRAIL – with/without TRAIL, luminescence panel, confirmation (AID 651596)). Details: NB7 neuroblastoma + caspase-8, TRAIL sensitization, NB7 Caspase-8, with TRAIL, mean of runs, at 10 µM, stronger effect = higher value.
Chain of Tumor necrosis factor receptor superfamily member 10B (Homo sapiens) (O14763 whole entry, looked up): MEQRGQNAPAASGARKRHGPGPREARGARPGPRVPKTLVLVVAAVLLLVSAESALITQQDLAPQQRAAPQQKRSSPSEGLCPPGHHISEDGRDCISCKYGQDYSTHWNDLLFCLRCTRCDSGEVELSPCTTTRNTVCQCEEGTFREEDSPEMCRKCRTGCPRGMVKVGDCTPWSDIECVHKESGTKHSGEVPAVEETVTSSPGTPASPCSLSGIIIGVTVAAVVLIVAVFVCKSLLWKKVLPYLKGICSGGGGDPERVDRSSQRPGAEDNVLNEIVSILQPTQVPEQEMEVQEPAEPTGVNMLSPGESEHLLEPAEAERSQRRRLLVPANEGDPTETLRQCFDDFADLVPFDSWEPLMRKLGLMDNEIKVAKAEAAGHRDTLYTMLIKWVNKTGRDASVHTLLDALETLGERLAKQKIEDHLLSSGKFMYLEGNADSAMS
With O=C(Nc1cccc(-n2cnnn2)c1)c1ccc(C(F)(F)F)cc1 the activity was 21.7%. COC(=O)c1ccc(NC(=O)C(=O)c2cccn2C)cc1 gave an activity of 59.5%. Cc1cc(C)c2c(=N)c3ccccc3n(CCCCCCCCn3c4ccccc4c(=N)c4c(C)cc(C)nc43)c2n1 was tested, and the activity was 78.3%. With COc1cc(/C=C/c2nc3ccccc3c(=O)[nH]2)ccc1OC(F)F the activity was 55.6%. CCCCNC(=O)c1ccc(Cn2c(=S)[nH]c3c([nH]c4ccc(OC)cc43)c2=O)cc1 showed an activity of 76.7%. For COc1cccc(C(=O)Nc2ccc(NC(=O)C(C)(C)C)cn2)c1, the activity was 79.7%. In the case of CS(=O)(=O)Nc1cccc(NC(=O)C2Cc3c(-c4ccco4)ccnc3O2)c1 (stereo not drawn), the activity is reported as 35.7%. Compound Oc1ccccc1-c1cc(-c2ccccc2)no1 has an activity of 46.3%. In the case of O=C(Nc1cccc(-c2ccc(N3CCCCC3)nn2)c1)C(F)(F)F, the activity is reported as 95.2%. Compound CCOc1cccc(C(=O)Nc2ccc3[nH]ncc3c2)c1 has an activity of 61%. COc1ccc(C(=O)Nn2c(SCC(=O)N3CCC(C)CC3)nc3ccccc3c2=O)cc1 showed an activity of 68.2%. With C/C(=N\Nc1nc2ccccc2[nH]1)c1ccccn1 the activity was 51.5%. O=C(N/N=C/c1ccc([N+](=O)[O-])o1)c1cc(-c2ccc(-c3ccccc3)cc2)nc2ccccc12 showed an activity of 85.8%. Nc1nc2ccccc2n1C(=O)c1ccc(F)cc1 showed an activity of 91.5%. COc1ccc(-c2cc3nc[nH]c(=O)c3s2)cc1 showed an activity of 61.5%. For COc1ccc(C(=O)Nc2nc3ccccc3[nH]2)cc1, the activity was 96.3%. For Nc1cc2sc(-c3ccc(C(=O)O)cc3)nc2cc1Cl, the activity was 52.8%. Compound CCn1cc(Cl)c(C(=O)Nc2ccc3c(c2)OCCO3)n1 has an activity of 39.5%.
